Only some compounds are listed: those with a hit (about 2.9% of all), similar ones and a draw of the others.
Pol eta inh: DNA polymerase eta (human) inhibition. Q9Y253. recombinant Pol eta, fluorescent DNA replication assay. Potency, µM (top dose mostly 114 µM), without a hit: at the top dose activity change, negative = inhibition, hits mostly inhibitors. 1.2% of 390,000 active; note: potency is the fitted concentration of half-maximal effect; % is set by controls: 0 for no effect and ±100 for the full control effect
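Fluorescent replication assay: 50 nM final substrate added after a 15 min room-temperature compound preincubation with 10 nM enzyme. Signal taken at 0 min and again at 10 min.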
Pol iota inh: blocks human DNA polymerase iota activity; Q9UNA4; Pol iota fluorescent replication assay, 10 min; Potency, µM (series often up to 115 µM), inactives show top-dose activity, negative = inhibition, usual class: inhibitors; 1% of 390,000 active; note: potency is the fitted concentration of half-maximal effect
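Fluorescent replication assay read twice, at 0 min and 10 min after adding 50 nM (final) substrate. Enzyme (10 nM) and compounds were first incubated 15 min at room temperature; enzyme-free buffer wells were negative controls.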
ALOX12 inh: inhibitors of human 12S-lipoxygenase ALOX12. P18054. purified 12hLO, xylenol orange hydroperoxide absorbance. Potency, µM (highest dose often 108 µM), for the others: top-dose activity change, negative = inhibition, most hits filed as inhibitors. 1.1% of 580,000 active; note: potency is the fitted concentration of half-maximal effect; % is set by controls: 0 for no effect and ±100 for the full control effect
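Hydroperoxide product was detected by ferrous iron/xylenol orange as the 573 to 405 nm absorbance ratio. Arachidonic acid at 40 uM (final) was turned over for 30 min at room temperature by 150 nM human 12hLO, pH 7.0 Hepes buffer, after 15 min compound preincubation.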
PI5P4Ka inh: blocks human PI5P4K alpha kinase activity. max response, %. PI5P4Kalpha enzyme, ADP-Glo luminescence, 60 min; hits give low values. 1.2% of 330,000 active. P48426; active = max response of -50% or lower; inconclusive = between -30% and -50%; inactive = -30% or higher; note: value at the top dose of about 77 µM; % is set by controls: 0 for no effect and ±100 for the full control effect
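Controls without substrate or without enzyme flank wells where PI5P4Kalpha converts substrate using 5 microM ATP (final). Incubation lasts 60 minutes at room temperature; ADP formed is read by ADP-Glo luminescence.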
Pol kappa inh: blocks human DNA polymerase kappa activity | Q9UBT6 | purified Pol kappa, fluorescent DNA synthesis assay, 10 min | Potency, µM (series often up to 107 µM), without a hit: top-dose activity, negative = inhibition, most hits filed as inhibitors | 0.53% of 400,000 active | AID 588579; note: potency is the fitted concentration of half-maximal effect; % is set by controls: 0 for no effect and ±100 for the full control effect
Target sequence (Q9UBT6 whole entry, looked up): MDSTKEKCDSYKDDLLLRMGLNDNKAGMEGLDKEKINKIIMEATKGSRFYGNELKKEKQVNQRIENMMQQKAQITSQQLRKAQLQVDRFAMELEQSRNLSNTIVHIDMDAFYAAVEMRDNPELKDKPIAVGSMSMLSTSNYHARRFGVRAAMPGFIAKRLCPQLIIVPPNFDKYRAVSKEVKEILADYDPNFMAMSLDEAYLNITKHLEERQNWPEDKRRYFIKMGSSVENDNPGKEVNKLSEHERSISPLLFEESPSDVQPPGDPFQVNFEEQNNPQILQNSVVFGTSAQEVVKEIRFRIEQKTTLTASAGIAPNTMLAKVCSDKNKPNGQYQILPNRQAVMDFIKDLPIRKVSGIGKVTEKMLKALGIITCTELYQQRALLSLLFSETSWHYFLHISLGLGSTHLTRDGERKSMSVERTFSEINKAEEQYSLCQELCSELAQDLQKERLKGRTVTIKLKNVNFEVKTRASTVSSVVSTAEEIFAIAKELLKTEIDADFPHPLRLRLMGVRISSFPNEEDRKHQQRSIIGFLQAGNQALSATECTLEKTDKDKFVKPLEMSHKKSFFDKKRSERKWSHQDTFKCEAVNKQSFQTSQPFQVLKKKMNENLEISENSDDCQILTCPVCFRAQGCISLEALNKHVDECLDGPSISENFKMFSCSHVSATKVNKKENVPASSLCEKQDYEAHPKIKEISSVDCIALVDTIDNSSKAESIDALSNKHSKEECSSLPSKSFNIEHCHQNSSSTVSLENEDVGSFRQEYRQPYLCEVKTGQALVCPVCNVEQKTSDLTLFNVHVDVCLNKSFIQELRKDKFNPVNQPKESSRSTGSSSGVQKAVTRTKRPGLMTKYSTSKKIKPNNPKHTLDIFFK
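Inhibition of 10 nM Pol kappa is measured by a fluorescent read-out at 0 and 10 min following addition of 50 nM substrate (final), with a 15-min room-temperature compound preincubation.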
POLB inh: blocks human DNA polymerase beta activity | P06746 | Pol beta primer extension/strand displacement, fluorescence kinetic | Potency, µM (highest dose often 114 µM), for the others: at the top dose activity change, negative = inhibition, hits mostly inhibitors | 1.3% of 340,000 active | AID 485314; note: potency is the fitted concentration of half-maximal effect; % is set by controls: 0 for no effect and ±100 for the full control effect
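Human Pol beta at 10 nM; strand-displacement substrate 50 nM final. Compound exposure 15 min at room temperature before start, reaction 10 min at room temperature.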
The depositor's hits bear a star; ? = inconclusive; . = not tested or not shown; ! = a repeat was not active; [ ] = dose if it differs, or a comment. Unless noted, calls come from the whole dose curve; as a rule, active = well fitted inhibition curve with a large enough effect; inconclusive = small, poorly fitted or top-dose-only effect, or another doubt; inactive = no such curve, though single readings can be large or run the other way.

SMILES	Pol eta inh	Pol iota inh	ALOX12 inh	PI5P4Ka inh	Pol kappa inh	POLB inh
O=C(O)c1cc(Cl)c2c(c1)[C@@H]1C=CC[C@@H]1[C@H](c1ccc(S(=O)(=O)N3CCOCC3)cc1)N2	28.2µM*	?	.	-53.0*	?	31.6µM*
CCCCN1C(=O)/C(=C/C=C2\Oc3ccccc3N2CC)SC1=S	?	?	-8.9%	1.1	5.4%	-5.4%
CCOC(=O)/C=C1\SCC(=O)N1Cc1nnc(-c2ccccc2Br)o1	?	?	0.0%	?	-7.1%	22.4µM*
O=S(=O)(NCCc1ccc(-n2cccn2)cc1)c1ccc(F)cc1	.	.	9.1%	.	.	.
C#CCOCCOCCOCCNc1nc(N2CCN(C(=O)[C@H](Cc3cc4ccccc4[nH]3)n3cc([C@@H](N)Cc4ccc(O)cc4)nn3)CC2)nc(N2CCN(C(=O)[C@H](Cc3cc4ccccc4[nH]3)n3cc([C@@H](N)CC(C)C)nn3)CC2)n1	5.6%	?	.	?	0.7%	-3.5%
CC1=CCC(O)(C(C)C)CC1 (centres undefined)	.	.	21.3%[176 µM]	.	.	.
CCOc1ccc(NC(=O)CSc2nc3ccsc3c(=O)n2CCCCC(=O)O)cc1	-98.9%	.	-3.1%	-65.0*	.	.
COc1ccc(NC(=O)C2CCN(S(=O)(=O)c3c(C)noc3/C=C/c3cccs3)CC2)cc1	-9.5%	5.6%	0.3%	.	0.0%	2.1%
CCC(CC)NC(=O)C1CCc2nc(N3CCN(C(=O)C(C)C)CC3)sc2C1 (centres undefined)	.	.	35.5µM*	.	.	.
CCN1C(=O)[C@@H]2[C@@H](c3ccc(SC4CCCCC4)cc3)N3CCCC[C@@]3(C(=O)OC)[C@@H]2C1=O	-17.9%	?	39.8µM*	-0.2	-2.6%	.
CC(N=Cc1cc([N+](=O)[O-])ccc1O)c1ccccc1 (centres undefined)	-10.2%	1.7%	-14.3%	?	0.8%[60.1 µM]	14.7%
Cn1nc(C(=O)NC(CC(=O)O)c2ccccc2)c2ccccc2c1=O (centres undefined)	.	.	7.9%	.	.	.
O=C(C1=Cc2sc3c(c2CS1)CCCC3)N1CCC2(CC1)OCCO2	.	.	35.5µM*	.	.	.
CC(=O)Nc1nnc(SCc2ccc(F)cc2)s1	-3.7%	15.4%	17.0%	.	-4.6%	22.1%
COc1cc(-c2nn3c(C4CCCCC4)nnc3s2)cc(OC)c1OC	-0.2%	-3.3%	25.1µM*	-0.7	-10.8%	28.1%
O=C(Nc1cccc(S(=O)(=O)NC2=NCCCCC2)c1)C1COc2ccccc2O1 (centres undefined)	?	?	-7.0%	?	-24.3%	12.6µM*
CCN(CC)c1ccc(/C=N/N2C(=O)c3ccccc3C2=O)cc1	-14.1%	-5.2%	4.1%	0.7	-8.4%	6.0%
CCN(CC)CCNC(=S)NC(=O)c1cn(-c2ccccc2)nc1-c1ccc(OC)cc1	-8.7%	2.3%	44.7µM*	7.9	-16.8%	2.2%
OCC1(Cc2ccc(Cl)cc2)CCN(Cc2ccccc2F)CC1	-20.3%	-6.4%	3.6%	1.3	6.7%	28.4%
CC[n+]1c(/C=C/C=C/N(C(C)=O)c2ccccc2)sc2cc(OC)ccc21	?	?	?	-54.0*	35.5µM*	15.8µM*
CN1CCN(c2nc3ccccc3nc2C(=O)Nc2ccc(F)c(Cl)c2)CC1	.	.	15.1%	.	.	.
O=c1[nH]c(=S)[nH]c2sc3c(c12)CCCCCC3	-14.5%	65.9%	?	-60.1*	0.2%	-7.0%
Cc1nc2c(C(=O)NCc3ccc(F)cc3)c[nH]n2c(=O)c1Cl	-5.1%	-22.9%[58.9 µM]	?	.	-11.0%	5.9%
CC(=O)NCCNc1nc(-c2ccccc2CN(C)C)nc2ccccc12	.	.	-21.9%	.	-3.7%[60.1 µM]	.
O=C(N/N=C\c1cccnc1)c1cc(-c2ccc(Cl)s2)[nH]n1	?	?	-2.1%	-24.8	-38.9%	14.1µM*
SMILES	Pol eta inh	Pol iota inh	ALOX12 inh	PI5P4Ka inh	Pol kappa inh	POLB inh
Cc1cc(-c2ccccc2)nc2cc(C(=O)NCc3ccco3)nn12	44.7µM*	?	182.8%	-27.3	?	?
C=CCn1c(SCc2cc(=O)n3ccsc3n2)nc2ccccc2c1=O	18.7%	-17.8%	4.8%	-5.4	-20.8%	?
CS(=O)(=O)c1ccccc1C(=O)NCc1coc(-c2cccs2)n1	.	.	7.2%	.	.	.
N#Cc1ccc(CN2C[C@@H](COCC(N)=O)[C@H](c3ccncc3)C2)cc1	.	.	27.7%	.	.	.
CC(C)n1ncc2cc(C(=O)NCc3ccccc3OC(F)(F)F)cnc21	.	.	-1.7%	.	.	.
COc1ccc(S(=O)(=O)N2CCN(Cc3cc(OC)c(OC)c(OC)c3)CC2)cc1	-3.1%	86.8%	0.708µM*	-2.5	-9.4%	-2.7%
O=c1c2ccccc2sc2nc(C3CCCCC3)n(Cc3ccco3)c(=O)c12	?	?	?	.	-8.1%	22.4µM*
Cc1ccccc1N(C)C1CN([S+](=O)([O-])c2cccs2)C1	.	.	50.9%[176 µM]	.	.	.
Cn1c(SCC(=O)N/N=C/c2ccco2)nc2ccccc21	2.6%	25.4%	-1.1%	0.1	-1.3%	-13.1%
COc1ccccc1NC(=S)NCCSc1ccc(C)cc1	-4.9%	2.7%	44.7µM*	-0.7	-23.7%	?
CC1(C)CC(=O)C2=C(C1)c1c(ccc3ccccc13)NC2c1ccc(OCC(=O)O)cc1 (centres undefined)	-14.7%	-4.7%	?	-0.9	?	44.7µM*
Oc1c(Cl)cc(Cl)cc1/C=C/c1ccc2cccc(O)c2n1	-28.2%	22.7%	-26.0%	-2.7	-15.5%	28.2µM*
Clc1ccc(CSc2nnc(-c3cccnc3)n2Cc2ccco2)c(Cl)c1	?	-6.7%	0.0%	?	-22.9%	50.1µM*
COc1ccc(CCC(=O)Nc2c(-c3ccc(N(C)C)cc3)[nH][nH]c2=O)cc1	.	.	-110.4%	-60.0*	.	.
CN(CC(=O)NCCC1=CCCCC1)S(=O)(=O)c1ccc2c(c1)c(=O)n(C)c(=O)n2C	-4.7%	79.4µM*	0.1%[57.4 µM]	-1.2	-19.3%	5.3%
Cn1c(C=O)ccc1-c1ccc(Cl)cc1	.	.	-21.0%	.	.	.
CCN1/C(=C/C=C/c2sc3ccccc3[n+]2CC)Sc2ccccc21	39.8µM*	?	-38.9%[12.5 µM]	-19.5	11.2µM*!	.
Cc1ccc(Cl)cc1N1CCN(S(=O)(=O)c2c(C(=O)N3CCCCC3)c(C)n(C)c2C)CC1	.	.	-9.5%	.	.	.
CC(C)NC(=O)COC(=O)/C=C/c1ccco1	?	79.4µM*	-2.7%	1.7	-31.8%	39.8µM*

Bioassay records from PubChem BioAssay.
